Shown are actives, neighbours in structure and some others; about 9.4% of the full set was active somewhere.
NPC1 promoter act – NPC1 promoter activation | Huh7 NPC1 promoter luciferase reporter, 24 h | Potency, µM (highest dose often 9.22 µM), usual class: activators | 2.4% of 320,000 active; also: nearly all actives have a fitted effect of over 60% in size
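Compounds in DMSO were transferred onto Huh7 NPC1-luciferase reporter cells pre-incubated 2 h; after 24 h at 37 °C, Amplite reagent was dispensed and luminescence recorded 10 min later.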
SMN2 splice up – enhancers of SMN2 splice variant expression; HEK293 SMN2-luciferase splicing reporter, luminescence, 30-36 h; Potency, µM (series often up to 46.1 µM), most hits filed as activators; 2.8% of 210,000 active; AID 1458; also: nearly all actives have a fitted effect of over 55% in size
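qHTS luciferase splicing reporter: luminescence rises when SMN2 exon 7 is included in transfected HEK293 cells. Compound exposure lasted 30-36 h at 37C, with 4.5 mM final sodium butyrate as control, followed by a ONE-Glo read.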
FLuc counter – counter-screen for miR-21 project: firefly luciferase inhibitors or activators | purified FLuc, Km substrates, luminescence inhibition | Potency, µM (top dose mostly 57.5 µM), hits mostly inhibitors | 6.9% of 360,000 active; also: nearly all actives have a fitted effect of over 55% in size
Target sequence (P08659 whole entry, looked up): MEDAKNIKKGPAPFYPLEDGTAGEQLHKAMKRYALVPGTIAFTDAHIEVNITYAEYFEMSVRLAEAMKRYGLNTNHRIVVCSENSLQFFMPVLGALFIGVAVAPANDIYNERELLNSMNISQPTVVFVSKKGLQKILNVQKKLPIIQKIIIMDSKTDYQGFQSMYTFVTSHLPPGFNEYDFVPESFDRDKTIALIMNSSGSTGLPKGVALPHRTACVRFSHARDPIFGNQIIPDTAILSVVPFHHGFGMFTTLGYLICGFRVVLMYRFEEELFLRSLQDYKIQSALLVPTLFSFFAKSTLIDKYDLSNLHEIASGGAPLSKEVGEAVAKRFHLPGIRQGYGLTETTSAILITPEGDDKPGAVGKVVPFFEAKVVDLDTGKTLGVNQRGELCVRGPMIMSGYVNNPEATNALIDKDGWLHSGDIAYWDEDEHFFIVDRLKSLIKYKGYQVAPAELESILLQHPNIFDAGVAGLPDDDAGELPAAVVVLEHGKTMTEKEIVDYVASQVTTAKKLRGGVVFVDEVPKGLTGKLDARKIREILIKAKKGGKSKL
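Biochemical qHTS of compounds, final roughly 60 µM downward over six points, against 10 nM purified firefly luciferase using Km concentrations of substrates (10 uM D-luciferin, 10 uM ATP) in Tris acetate pH 7.5 buffer; luminescence output.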
Rab9 prom act – activates the Rab9 promoter | Huh7 Rab9 promoter-luciferase reporter, luminescence, 24 h | Potency, µM (top dose mostly 9.22 µM), usual class: activators | 2.8% of 320,000 active | AID 485297; also: nearly all actives have a fitted effect of over 60% in size
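Stable Rab9-luc Huh7, 1500 cells/well, 2 h settle; cmpd in DMSO, 24 h, 37 °C/5% CO2; luciferase reagent 10 min RT; luminescence.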
ELG1 genotox – genotoxicity induction in ELG1-luciferase HEK293T cells | 1.3% of 330,000 active | HEK293T ELG1-luciferase reporter, luminescence, 16 h | Potency, µM (top dose mostly 46 µM), actives largely listed as activators; also: nearly all actives have a fitted effect of over 60% in size
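Reporter readout depends on ELG1 protein level, which increases with genetic stress. After 16 hr compound exposure at 37 °C, luciferase activity was quantified using ONE-Glo.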
ELG1 DNA repair – inhibitors of ELG1-dependent DNA repair in HEK293T cells. HEK293T ELG1-luciferase reporter, luminescence, 16 h; DNA damage induced by 5-fluorouridine. Potency, µM (doses to about 46.1 µM), usual class: inhibitors. 2.3% of 330,000 active. AID 504467; also: nearly all actives have a fitted effect of over 55% in size
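Quantitative HTS, concentration-response format. 2,000 cells/well co-treated with 5-fluorouridine and compound, 16 hr in 5% CO2 at 37 °C; ONE-Glo luminescence read after 30 min.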
A number is an active result; – = inactive; ? = inconclusive; · = no result shown; [ ] = another dose, or the depositor's remark. Calls follow the shape of the dose curve; as a rule, active = well fitted curve in the direction sought with a large enough effect; inconclusive = small, poorly fitted or top-dose-only effect, or another doubt; inactive = no such curve, though single readings can be large; an effect the other way counts as inactive or inconclusive.

SMILES	NPC1 promoter act	SMN2 splice up	FLuc counter	Rab9 prom act	ELG1 genotox	ELG1 DNA repair
Cc1c(NCc2nc3ccccc3[nH]2)c(=O)n(-c2ccccc2)n1C	–	–	15.1µM	–	–	–
COc1ccc2cc(C(=O)/C=C/c3cc(OC)c(O)c(OC)c3)ccc2c1	?	·	1.9µM	–	–	–
CC(C)(C)c1ccc(C(=O)Cn2nc(C(=O)O)c3ccccc3c2=O)cc1	–	·	9.5µM	–	–	–
COC(=O)c1ccccc1NC(=O)Cn1c(=O)n(CCCC(=O)NCCc2ccc(OC)c(OC)c2)c(=O)c2ccccc21	·	–	–	·	·	·
Cc1ccc(N=C2NC(=O)/C(=C/c3cccn3C)S2)cc1	?	·	3.4µM	?	23µM	?
Cc1[nH]c2ccc(-c3nnc(SCC(=O)c4ccc(F)cc4)o3)cc2c1C	–	–	–	–	–	?
O=C1NC2(CCCCC2)C(=O)N1/N=C/c1ccc(O)cc1O	–	–	17µM	–	–	–
COC(=O)[C@@]1(Cc2ccc(F)cc2)[C@@H]2C(=CC(=O)[C@H]2CC(=O)C(=O)N(C)C)CN1C(=O)c1ccccc1	·	–	·	·	·	·
COc1ccccc1/C=C/C(=O)Nc1cccnc1Cl	?	·	27µM	–	–	?
CCCc1nc2oc3ccccc3c(=O)c2c(=O)n1-c1ccccc1	–	·	–	–	?	?
CCOC(=O)/C(C#N)=C\c1ccc(CC)s1	–	–	11µM	–	?	?
Cc1cc(N/N=C/c2ccc(Cl)cc2)nc(NCc2ccccc2)n1	–	–	15.1µM	–	–	–
Cc1cccc(Nc2nc(NCc3ccco3)c3ccccc3n2)c1	–	–	?	–	–	?
COC(=O)c1ccc2c(c1)N(CC(=O)Nc1cccc(C(F)(F)F)c1)C(=O)c1ccccc1S2	·	·	–	·	·	·
COc1ccc(/C=C/C(=O)Nc2cccc(S(=O)(=O)N3CCOCC3)c2)cc1OC	–	·	?	–	–	21µM
CCCCNC(=O)CSc1nnc(C)c2c(C)n(-c3ccccc3)nc12	·	·	–	·	·	·
COc1ccc(N(C(=O)c2ccc(C(C)(C)C)cc2)S(=O)(=O)c2ccc(Cl)cc2)cc1	·	–	–	·	·	·
COc1ccc(C2/C=C\CC(OCc3ccccc3)CC(=O)N2Cc2cccc(F)c2)cc1 (stereo not given)	·	·	·	·	–	21µM
O=C(Nc1nc2c(s1)CCCC2)c1ccc(Br)s1	2.82µM	?	1.51µM	0.501µM	?	?
CCCOc1ccc(CNC(=O)Cn2ncn3c(cc4sc(CC)cc43)c2=O)cc1	·	–	–	·	·	·
CCCC(C)C(=O)Nc1ccc(C(N)=O)cc1 (stereo not given)	–	–	–	–	–	–
O=C(O)c1ccc2c(c1)C(=O)N(CCc1c[nH]c3ccccc13)C2=O	2.51µM	·	16.9µM	3.16µM	?	?
CCC1=[N+](CC(=O)c2ccc(C)cc2)CCn2c(C)ccc21	2.2µM	?	–	0.89µM	–	?
O=C(c1ccc(Cl)cc1)c1cnc(-c2ccc(Cl)cc2)s1	–	?	–	–	–	–
COC(=O)COc1cccc(NC(=O)c2cccc(C)c2)c1	–	–	?	–	–	–
SMILES	NPC1 promoter act	SMN2 splice up	FLuc counter	Rab9 prom act	ELG1 genotox	ELG1 DNA repair
CN(C)c1ccc(C(=S)NC2CCCCC2)cc1	3.16µM	11.2µM	4.78µM	2.82µM	18.3µM	?
CCOc1ccc(NC(=O)CSc2cn(CC(=O)N3CCOCC3)c3ccccc23)cc1	·	·	–	·	·	·
COC(=O)c1ccc(-c2cc(C(=O)O)c3cc4c(cc3n2)OCCO4)cc1	–	–	4.8µM	–	?	?
CN(C)CCN(C(=O)c1ccco1)c1nc2cc3c(cc2s1)OCCO3	–	·	–	–	18.3µM	?
CCOC(=O)c1ccc(-n2c(CCC(=O)O)ccc2-c2ccc(Br)cc2)cc1	·	–	?	·	·	·
COc1cccc(OC)c1C(=O)Nc1cccc2c1CCCC2	–	·	–	–	–	–
CCC(=O)c1cc(-c2nc3ccccc3n2C)n(C)c1	–	–	–	–	–	–
CC1CCN(c2nc3ccc(C(=O)NCCCN4CCCCC4C)cc3s2)CC1 (stereo not given)	–	·	?	–	?	?
COc1cccc(NS(=O)(=O)c2ccc3[nH]cc(C(=O)NC(C)c4ccccc4)c(=O)c3c2)c1 (stereo not given)	·	–	?	·	·	·
COc1ccc(CNC(=O)CC23CC4CC(CC(C4)C2)C3)cc1OC	–	·	15µM	–	–	–
Cc1c(Cl)cccc1NC(=O)c1ccc(NC(=O)N2CCSc3ncccc32)cc1	·	·	–	·	·	·
COc1cc(C(=O)NCc2ccc3c(c2)CCN3C(=O)c2ccncc2)cc(OC)c1OC	·	·	–	·	·	·
Nc1c(Cl)ncnc1N/N=C/c1ccncc1	–	·	–	–	–	–
N#Cc1ccccc1OCC(=O)Nc1cccc(S(=O)(=O)N2CCCCCC2)c1	–	·	–	–	–	18µM
Cc1cc(-c2ccccc2)nc(N/N=C/c2ccc([N+](=O)[O-])cc2)n1	–	–[1.84 µM]	–	–	–	13µM
C=CCn1cc(C(=O)NCCOC)c(=O)c2cc(S(=O)(=O)N(CC)CC)ccc21	–	–	–	–	–	?
O=C(CSc1nc2ccccc2o1)Nc1nc(-c2ccccc2)cs1	–	?	21µM	–	?	?
O=C(c1cc(-c2ccccc2)nc2ccccc12)N1CCN(c2ccccn2)CC1	–	–	12µM	–[1.84 µM]	–	?
CC(C)Oc1ccc(CNC(=O)c2cnc3sc(N4CCCCC4)nn3c2=O)cc1	·	·	–	·	·	·
CCN(CC)c1ccc2cc(-c3nc4ccccc4n3C)c(=O)oc2c1	?	?	1.9µM	–	?	?
Cc1ccc(NC(=S)Nc2cccc(-c3n[nH]c(=S)o3)c2)cc1	–	·	17µM	?	–	–
COCCCNc1nc(N)c([N+](=O)[O-])c(Nc2ccccc2OC)n1	–	·	–	–	–	?
Cc1ccc2cc(CCNC(=O)c3cccc([N+](=O)[O-])c3)c(=O)[nH]c2c1	–	–	–	–	–	?
Fc1ccc(Nc2c3c(nc4ccccc24)CCC3)cc1	–	–	–	–	–	?
CCCCc1nc2c(c3c1C[C@H](C)OC3)CN(C(=O)COC)CC2	·	–[9.22 µM]	·	·	·	·
SMILES	NPC1 promoter act	SMN2 splice up	FLuc counter	Rab9 prom act	ELG1 genotox	ELG1 DNA repair
COc1ccc(-c2cc(C)nc(SCc3cccc(C(=O)O)c3)n2)cc1	–	–	?	–	–	–
O=C(N/N=C/c1cccnc1)c1ccco1	–	·	–	–	–	?
CN(C)N1C(N)=C(C#N)C(c2cccc3ccccc23)C2=C1CC(c1ccccc1)CC2=O (stereo not given)	–	–[1.84 µM]	–	–	–	16µM
O=C(Nc1nc(-c2cccs2)cs1)c1cccc(S(=O)(=O)N2CCCCCC2)c1	–	–	15.1µM	?	–	?
Cc1cc(=O)n2nc(N3CCC(C(=O)Nc4ccc(Br)cc4F)CC3)sc2n1	·	–	–	·	·	·
CC(C)(C)C1CCc2c(sc(NC(=O)c3ccncc3)c2C(N)=O)C1 (stereo not given)	–	–	2.69µM	–	–	?

Assay outcomes deposited in PubChem by National Center for Advancing Translational Sciences (NCATS).
